Data reported in PubChem BioAssay AID1030 (National Center for Advancing Translational Sciences (NCATS), 2008).
Hit rate of the full screen: of about 220,000 compounds, about 16,000 (7.3%) were called active. Inconclusive results (about 25%) are left out. The call rests on the fitted dose curve; in most records, active means well fitted inhibition curve with a large enough effect (not every such curve was filed as active); inconclusive means small, poorly fitted or top-dose-only effect, or another doubt; inactive means no such curve, though single readings can be large or run the other way. Shown is part of a subset that was picked to be rich in actives.

target: Aldehyde dehydrogenase 1A1 (Homo sapiens) (UniProt P00352); assay: qHTS Assay for Inhibitors of Aldehyde Dehydrogenase 1 (ALDH1A1); conditions: Purified ALDH1A1, NADH fluorescence, propionaldehyde substrate; series mostly up to 75.3 µM; activity, negative = inhibition: at the top concentration;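 on activity, negative = inhibition: plate controls were no enzyme wells and a reference inhibitor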
Potency means the concentration at half of the fitted maximal effect.

Aldehyde dehydrogenase 1A1 (Homo sapiens), sequence (P00352 whole entry, looked up): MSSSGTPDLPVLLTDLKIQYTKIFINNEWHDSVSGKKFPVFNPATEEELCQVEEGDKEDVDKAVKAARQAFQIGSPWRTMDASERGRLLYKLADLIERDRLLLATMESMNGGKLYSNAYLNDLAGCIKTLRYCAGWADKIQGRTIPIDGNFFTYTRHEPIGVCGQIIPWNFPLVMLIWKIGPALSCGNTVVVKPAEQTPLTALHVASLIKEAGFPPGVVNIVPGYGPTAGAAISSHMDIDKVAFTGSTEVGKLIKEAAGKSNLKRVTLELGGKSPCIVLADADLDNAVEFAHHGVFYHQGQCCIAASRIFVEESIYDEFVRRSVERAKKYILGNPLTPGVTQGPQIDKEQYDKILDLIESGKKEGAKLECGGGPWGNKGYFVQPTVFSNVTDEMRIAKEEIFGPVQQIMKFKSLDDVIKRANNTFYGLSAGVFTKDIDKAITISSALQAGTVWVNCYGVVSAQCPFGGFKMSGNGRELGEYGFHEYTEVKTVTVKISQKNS

activity, negative = inhibition, inactive:
CCCCN(C(=O)COc1ccc(NC(C)=O)cc1)C1CCS(=O)(=O)C1 (centres undefined) 1.35%
COC(=O)c1ccccc1NC(=O)CSc1nnnn1C 2.76%
CC(C)(C)CN1CCNC(=O)C1CC(=O)NC1Cc2ccccc2C1 (centres undefined) -0.0338%
COC(=O)CC1c2ccccc2C(Cc2ccc(OC)cc2)=C(C)N1C(=O)OC (centres undefined) -1.14% [at 13.5 µM]
CN(CCc1ccccn1)C(=O)CCC1CCCN(Cc2ccccc2OC(F)F)C1 (centres undefined) 11.8%
O=C(COC(=O)CCCNC(=O)c1ccc(Cl)cc1)Nc1cc(Cl)ccc1Cl 11.4%
COc1ccc(CCNC(=O)C(=O)NCc2ccccc2C)cc1OC 8.53%
Cc1ccnc(SCC(N)=O)n1 4.55%
CCOc1ccc(OCc2cccc(C(=O)N(CC)CC)c2)cc1 -11.7%
O=C(C1=C[C@H](c2coc3ccccc3c2=O)C[C@H](OCc2ccc(CO)cc2)O1)N1CCOCC1 -3.13%
COc1ccccc1NC(=O)CSc1nnc(C)n1CC1CCCO1 (centres undefined) -9.88%
CCn1c(CNC(=O)c2ccco2)nnc1SCC(=O)Nc1cccc(F)c1 4.1%
Cc1ccccc1C(=O)NNC(=O)CN1C(=O)c2ccccc2C1=O 4.91%
CCOc1ccccc1Nc1ccc(C(=O)O)cc1[N+](=O)[O-] 4.42%
CCn1c(O)c(N=NC(=O)c2cccc(S(=O)(=O)N3CCCCC3)c2)c2ccccc21 -4.06%
Cc1[nH]c(=O)c(C(=O)/C=C/c2ccccc2)c2c1CCCC2 4.06%
C#CCOCCOCCOCCNc1nc(N2CCN(C(=O)[C@H](CCC(=O)O)n3cc(C(N)CO)nn3)CC2)nc(N2CCN(C(=O)[C@H](Cc3ccc(O)cc3)n3cc(C(N)[C@H](C)CC)nn3)CC2)n1 (some centres undefined) -1.39%
CN(Cc1cccs1)C(=O)Cc1c[nH]c2ccccc12 3.39%
COc1ccc(-c2nnc3ccc(SCc4ccccc4)nn23)cc1 26.6%
Cc1noc(C)c1/C=N/Nc1ccc2ccccc2n1 -3.62%
O=C(CCc1ccccc1)NNc1ccc(F)cc1 -1.27%
COc1ccc(S(=O)(=O)N2CCOCC2)cc1NC(=O)CSc1ncnc2ccccc12 1.11%
CC(C)OC(=O)CN1C(=O)c2ccccc2C1=O 8.21%
COc1cc(C(=O)Nc2cc(C(F)(F)F)ccc2-n2cncn2)cc(OC)c1OC -11.5%
COCCOC(=O)C1=C(C)NC(=O)NC1c1ccc(Cl)cc1 (centres undefined) -3.24%
Cn1c(=N)n(CC(O)c2cccs2)c2ccccc21 (centres undefined) 7.93%
O=C(O)CCSc1nnc(-c2ccccc2)n1-c1ccccc1 13.6%
C=C/C1=C/Cc2ccccc2[C@H](C[N+](=O)[O-])C(C(=O)OC)(C(=O)OC)C1 -1.98%
CC(Cc1cccs1)NC(=O)c1cccc(Cl)c1 (centres undefined) 5.57%
Cc1ccc(NC2=C(Cl)C(=O)OC2OC(=O)c2ccccc2C)cc1 (centres undefined) -0.981%
CCOC(=O)C1CCN(c2ccc(C(=O)O)cc2[N+](=O)[O-])CC1 2.01%
CCCCOc1ccc(C(=O)NCc2ccncc2)cc1 8.81%
C/C=C(/C)C(=O)OC1Cc2c(ccc3ccc(=O)oc23)OC1(C)C (centres undefined) 0.157%
Nc1c(Cl)cc(S(N)(=O)=O)cc1S(N)(=O)=O -0.816%
CCOc1ccc(-c2n[nH]c(C)c2-c2ccccn2)c(O)c1 4.95%
CCC1(C)Cc2c(sc3nc(SC)[nH]c(=O)c23)CO1 (centres undefined) 0.569%
CCCCNC(=O)CCNC(=O)c1ccc(C(C)(C)C)cc1 -13.2%
O=C(Oc1cccc(O)c1)C1CCCCC1 3.69%
CCCCCc1nnc(NC(=O)c2ccc(=O)n(C)n2)s1 -0.796%
CCOc1cnc(C(=O)NNC(=O)c2ccccc2Br)o1 2.5%
COc1cc2[nH]c(=S)n(Cc3ccc(F)cc3)c(=O)c2cc1OC 6.91%
CCn1cc(C(=O)Nc2cc(C)ccc2C)c(=O)c2ccc(C)nc21 9.15%
COc1cc(CNC2CCCC2)c(Br)cc1OCc1ccccc1 4.19%
CCOC(=O)c1c(Cc2ccc(Cl)cc2)c[nH]c1C -2.42%
CCO[C@H]1OC(C(=O)N2CCCCCCC2)=C[C@@H](c2ccc(C(F)(F)F)cc2)[C@@H]1CCCO 2.63%

Potency, active:
c1c2c(cc3sc(N4CCCCC4)nc13)OCCO2 20 µM
Cn1c(=O)c2c(nc(OCc3cccnc3)n2Cc2ccccc2)n(C)c1=O 10 µM
Cc1cccc(NC(=O)CSC(N)=O)c1C 7.08 µM
CC(C)(C)c1ccc(C(=O)CSc2ncn[nH]2)cc1 20 µM
O=[N+]([O-])c1cccc(/C([O-])=C(/C(=S)Nc2ccccc2F)[n+]2ccccc2)c1 22.4 µM
COc1cccc(CNC(=O)CCC2CCCN(C(=O)c3ccoc3C)C2)c1 (centres undefined) 22.4 µM
Cc1cc(C(=O)CCl)c(C)n1CC1COc2ccccc2O1 (centres undefined) 0.251 µM
O=C1CC(Sc2ncn[nH]2)C(=O)N1c1ccccc1 (centres undefined) 1.12 µM
Cc1ccc2c(c1)C(c1ccccc1)N(C(=O)c1ccc(S(=O)(=O)N3CCOCC3)cc1)CC(=O)N2 (centres undefined) 7.94 µM
